The results in this text go back to PubChem BioAssay (NCI).

Molecules are shown by their SMILES. About 83,000 compounds went through this panel and 20% of them were active in at least one assay; those are over-represented in the sample as a whole.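 Treatment: one concentration, 48 hours, 96-well format. Scoring: percent growth, with anything below 10 considered active.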 Active and inactive are the calls of the source.

The subject of this experiment is CAKI-1 renal. Put plainly: NCI-60 one-dose screen, 48 h (100 = growth as untreated, 0 = no growth, -100 = all killed). The settings on record: 10 µM unless noted.
Consider `O=C(O)CSCC(=O)Nc1cc(C(F)(F)F)ccc1Cl`, for which the growth was 89.4% (inactive).
With `N=C(N)c1nn(C2OC(CO)C(O)C2O)c2nc[nH]c(=O)c12` (centres undefined), the growth is 1.5% (active).
In the case of `CC(C)C(=O)OCCOc1ccc(C(C)(C)C)cc1`, the growth was 100% (inactive).
Then `OCCNc1ccccc1`, with 96.7% (inactive).
For `C/C(=N\Nc1ccc([N+](=O)[O-])cc1[N+](=O)[O-])c1ccc(Br)cc1` the value was 98.1% (inactive); for `O=C(Oc1ccccc1Cl)c1ccc(Cl)cc1Cl`, 99.8% (inactive).
Take `C=C(C)COc1ccc(C(C)(C)C)cc1`: the growth was 96.2% (inactive).
For `CCC(C)c1c(N)n(S(=O)(=O)c2ccc(C)cc2)oc1=O` (centres undefined), the growth was 96.5% (inactive).
With `Nc1ccn(C2CC(N)C(CO)O2)c(=O)n1` (centres undefined), the growth is 42.3% (inactive).
Take `CN(CCCN(C)CCC1CCCCC1)CCC1CCCCC1`: the growth was 46.9% (inactive).
`O=S(Cc1ccccc1)/C(=C/NC(=S)Nc1cc(Cl)ccc1Cl)c1ccccc1` (centres undefined): the growth is 97.1% (inactive).
For the compound `Cc1c(Cl)cccc1N=C=S`, the growth was 88.8% (inactive).
With `CCCC1OC(c2ccco2)OCC1CC` (centres undefined), the growth was 88.2% (inactive).
As to `CN1CCCN(C(c2ccccc2)c2ccc(Br)cc2)CC1` (centres undefined), the growth was 49.2% (inactive).
For `OCCOc1ccc(-c2cc(-c3ccccn3)nc(-c3ccccn3)c2)cc1` the value was 3.07% (active); for `O=C(Nc1cccc(Cl)c1)c1ccc(Cl)cc1Cl`, 92.2% (inactive); for `CC(=O)Oc1c(Cl)cccc1-c1ccccc1`, 98.3% (inactive).
With `C/C=C/C1OCC(CC)C(CCC)O1` (centres undefined), the growth was 99.9% (inactive).
As to `COc1cccc(C(=O)O)c1OC`, the growth is 97.4% (inactive).
